The panel holds about 83,000 compounds, 20% with a hit somewhere; the sample as a whole holds those more often.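 Results are percent growth after 48 hours of single-concentration exposure. 100 means growth as in untreated cells, lower positive values show inhibition; negative values down to -100 show cell death.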 Unmarked numbers belong to inactive results. The source made the active and inactive calls. Rule for the calls: active = growth percent below 10; inactive = the rest.

This test relates to EKVX NSCLC. As to the kind of experiment: NCI-60 one-dose screen, 48 h (100 = growth as untreated, 0 = no growth, -100 = all killed). As to conditions: 10 µM.
In the case of `Cc1cc2c(-c3nc4ccccc4n3C)c(O)c(O)cc2c(O)c1-c1c(C)cc2c(-c3nc4ccccc4n3C)c(O)c(O)cc2c1O`, the growth is 56.8%.

As for `COc1ccc2sc(-n3nc4nc5n(c(=O)c4c3N)-c3ccccc3Sc3ccccc3-5)nc2c1`, the growth is 42.1%.

Consider `CCCC(=O)NNc1[nH]c(-c2ccc(OC)cc2)cc1C(=O)OCC`, for which the growth is 108%.

Turning to `O=C(/C(Br)=C/c1ccccc1)c1ccccc1`, the growth is 109%.

Consider `C/C=C(/C)C(=O)OC1C=C(CO)C(=O)C(OC(=O)C(C)(O)C(C)Cl)C1C(C)C` (stereo not given), for which the growth is -15% (active).

As to `CC([C@H]1CC=C2C3CCC4=C[C@@H](N(C)C)CC[C@]4(C)C3CC[C@@]21C)N(C)C` (stereo not given in full), the growth is -38.8% (active).

Take `COc1ccc(/C=C2\SC(=O)N(Cc3cc(=O)oc4ccc(OC)cc34)C2=O)cc1`: the growth was 79.3%.

On to `CCCCCCCCCCCCCCCC[n+]1cccc(C#N)c1`, for which the growth was 98%.

As to `COc1ccc2cnc(N)c(C#Cc3cc(C(=O)Nc4ccc(CN5CCN(C)CC5)c(C(F)(F)F)c4)cnc3C)c2c1`, the growth was 71.8%.

Turning to `CCCCCc1ccnc(CC(=O)c2ccc(OC)cc2)c1`, the growth is 92.5%.

In the case of `CCCCCCCCCCCCCCCCCC1=NCCN1CS(=O)(=O)O`, the growth was 80.1%.

In the case of `COc1ccc(OC)c(Cn2cc3c(c2)-c2oncc2CC3)c1`, the growth was 42%.

As to `CC1Cc2cc(F)ccc2-n2cccc21` (stereo not given), the growth was 107%.

Turning to `CC/C(=N\Nc1nc2ccccc2n1C)c1ccccn1`, the growth was 6.6% (active).

As to `O=C(CN1C(=O)NC(c2ccccc2)(c2ccccc2)C1=O)c1ccc(N2CCCC2)cc1`, the growth was 82.4%.

Consider `COc1ccc(-c2nc(N)n(C(=S)Nc3ccccc3)n2)cc1`, for which the growth is 96.3%.

In the case of `Cc1sc(NC(=O)c2ccc(C(C)(C)C)cc2)c(C(=O)O)c1C`, the growth was 51.1%.

For the molecule `C#CCCCCCCC[C@@H]1OC(=O)[C@H]([C@@H](C)CC)NC(=O)[C@H]([C@@H](C)CC)NC(=O)CC(=O)[C@@H]1C`, the growth is 97.8%.

With `Cc1ccc(CC(=O)O)c(C)c1`, the growth is 109%.

With `CCOc1ccc2nc3ccc(Cl)cc3nc2c1`, the growth is 75%.

As for `CC[n+]1c(C)ccc2cc(C)ccc21`, the growth was 72.6%.

Regarding `COC(=O)/C(Br)=C/c1c[nH]c2ccc(Br)cc12`, the growth is 76.2%.

Turning to `Cc1ccc([C@@H]2C[C@H](O)Cc3ccccc3N2)s1`, the growth was 97.6%.

For `COC(=O)/C=C/c1cc(O)c2oc(-c3ccc(O)c(O)c3)c(C(=O)OC)c2c1`, the growth was 49.7%.

As for `CCc1c(C)c2ccc(OCC(=O)N=Nc3c(O)[nH]c4ccccc34)c(C)c2oc1=O`, the growth was 88.9%.

As to `CC1=C(C)C[C@]2(C(=O)O[C@H]3CCCC[C@@H]32)[S@](=O)C1`, the growth was 109%.

Regarding `CCOC(=O)C1=NN(c2ccccc2)C2=NC(=O)/C(=C\c3cn(-c4ccccc4)nc3-c3cc4ccccc4o3)C(=O)N12`, the growth is 90.2%.

Turning to `COc1cc2c(/C=C3\C(=O)Nc4ccc(Br)cc43)c(Cl)n(C)c2cc1C`, the growth was 42.1%.

As for `COc1cc2c(cc1OC)C(Cc1cc(OC)c(OC)cc1[N+](=O)[O-])=NCC2`, the growth is 92.8%.

For `COc1ccc(-c2nc(SCC(C)C)nc(Nc3ccc([N+](=O)[O-])cc3)c2C#N)cc1`, the growth is 98.5%.

Regarding `O=C(/C=C/c1c[nH]c2ccccc12)c1cc2ccccc2o1`, the growth was 84.4%.

As to `O=C(CBr)OCc1ccc([N+](=O)[O-])o1`, the growth was 124%.

Consider `C/C=C(/C)C(=O)OC1C=C(CO)C(=O)C(OC(=O)C2(C)OC2C)C1C(C)C` (stereo not given), for which the growth is -11.8% (active).

For the molecule `Oc1ccc(CN(Cc2ccc(C(F)(F)F)cc2)Cc2ccc(O)c3ncccc23)c2cccnc12`, the growth was 19%.

For the molecule `COc1cc(-c2nc(/C=C3/C(=O)Nc4ccccc43)c3ccccn23)cc(OC)c1OC`, the growth is 102%.

For the origin of these results see PubChem BioAssay (NCI).
